This is a sample that favours compounds with a hit; in the whole collection about 19% have one here.
TDP1 cell CPT: growth inhibition of DT40 Tdp1-/-;hTDP1 cells with camptothecin (screen for TDP1 inhibitors); AID 686979; actives 12% (n = 420,000); Potency, µM (doses to about 46.2 µM), inactives show at the top dose activity change, negative = growth inhibition, most hits filed as inhibitors; chicken DT40 Tdp1-/-;hTDP1 cells + 20 nM CPT, ATP luminescence, 48 h; note: potency is the fitted concentration of half-maximal effect; % is set by controls: 0 for no effect and ±100 for the full control effect; nearly all actives have a fitted effect of over 55% in size
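Chicken DT40 Tdp1-/- cells complemented with human TDP1, 400 cells/well, exposed to compounds plus 20 nM camptothecin for at least 48 h at 37 C; viability read as ATP content by CellTiter-Glo luminescence.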
MCF10A rereplic: induces DNA re-replication in MCF 10a normal breast cells; Potency, µM (top dose mostly 46.1 µM), for the others: at the highest dose activity, positive = re-replication, hits mostly activators; actives 2.9% (n = 350,000); MCF 10A DNA re-replication, Hoechst nuclear intensity, 48 h; AID 624296; note: potency is the fitted concentration of half-maximal effect; % of control where 0% means no effect; nearly all actives have a fitted effect of over 50% in size
IL1B secr inh: inflammasome signaling inhibition, IL-1 beta readout | AID 743279 | activity change, % at 57.5 µM | actives 4.7% (n = 360,000) | THP-1 LPS/ATP IL-1B secretion, AlphaLISA, 16 h; active compounds read low; in the data active = activity change below about -50%; inconclusive = mostly about -30% to -49%; note: % is set by controls: 0 for no effect and ±100 for the full control effect
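Secreted IL-1B measured by AlphaLISA bead assay after 16 h compound exposure of THP-1 cells; compounds (final up to 57.5 uM) added 1 h before LPS (250 ng/mL) and ATP (1.25 mM) stimulation; lower signal means less secretion.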
SW480 rereplic: inducers of DNA re-replication in SW480 colon cancer cells; AID 624297; Potency, µM (top dose mostly 46.1 µM), for the others: at the highest dose re-replication activation, hits mostly activators; SW480 DNA re-replication, Hoechst DNA content imaging, 48 h; actives 1.8% (n = 340,000); note: potency is the fitted concentration of half-maximal effect; % of control where 0% means no effect; nearly all actives have a fitted effect of over 55% in size
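Per well, 250 cells were exposed to pinned compound for 48 hr. Nuclear DNA was visualised with Hoechst (40 min, 37 C) and total object intensity recorded by fluorescence scanning.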
BCR signal inh: inhibitors of chronic active B-cell receptor signaling; ABC-DLBCL IkBa-CBG/CBR reporter, luminescence ratio, 4 h; Potency, µM (top dose mostly 46.1 µM), for the others: at the highest dose activity change, negative = inhibition, hits mostly inhibitors; actives 0.05% (n = 340,000); AID 493014; active = well fitted inhibition curve with a large enough effect in the signal ratio, with a control signal flat, not every such curve was filed as active; inconclusive = small, poorly fitted or top-dose-only effect, or effect the other way, or a change in a side signal; the % refers to the signal ratio;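 note: potency is the fitted concentration of half-maximal effect; plate controls were basal doxycycline-induced cells for no effect and cells given 10 µM MG132 for full effect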
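TMD8 human ABC-DLBCL cells with doxycycline-inducible IκBα–green luciferase fusion and unfused red luciferase, in 0.5% FBS medium; compounds up to 46 uM, 4 h at 37C. Green/red luminescence ratio, filter-overlap corrected, fitted to concentration-response curves.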
DT40 TDP1 no CPT: qHTS for Inhibitors of human tyrosyl-DNA phosphodiesterase 1 (TDP1): qHTS in cells in absence of CPT. DT40 Tdp1-/- hTDP1 cells, no CPT, ATP luminescence, 48 h. Potency, µM (highest dose often 46.2 µM), inactives show top-dose activity change, negative = growth inhibition, usual class: inhibitors. actives 15% (n = 420,000). AID 686978, 2013; note: potency is the fitted concentration of half-maximal effect; % is set by controls: 0 for no effect and ±100 for the full control effect; nearly all actives have a fitted effect of over 55% in size
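Luminescent ATP content (CellTiter-Glo) served as the growth readout. Knockout chicken DT40 cells expressing human TDP1 were exposed to compounds without camptothecin for a minimum 48 hr at 37 °C.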
Starred values were filed as active, the others as inactive; ? = inconclusive; / = no result shown; [ ] = dose if it differs, or a comment. Unless noted, calls come from the whole dose curve; as a rule, active = well fitted curve in the direction sought with a large enough effect; inconclusive = small, poorly fitted or top-dose-only effect, or another doubt; inactive = no such curve, though single readings can be large; an effect the other way counts as inactive or inconclusive.

SMILES	TDP1 cell CPT	MCF10A rereplic	IL1B secr inh	SW480 rereplic	BCR signal inh	DT40 TDP1 no CPT
COc1ccc(CNc2ncnc3sccc23)cc1	5.8µM*	0%	35	-2%	-25%	4.1µM*
CC1CCN(Cc2cc(=O)oc3ccc(C(C)C)cc23)CC1	26µM*	19%	-4	-11%	1%	?
CN1c2ccccc2C(C)(C)C12C=Nc1c(cc(N3CCOCC3)c3ccccc13)O2 (configuration not stated)	?	7.3µM*	-5	21µM*	?	?
CCCn1ccc2c(OCC(=O)Nc3ccc(F)cc3F)cccc2c1=O	16µM*	/	/	/	?	?
NC(=O)c1ccsc1NC(=O)c1ccc2c(c1)CCCC2	15µM*	29%	-55*	-7%	-13%	?
Oc1ccccc1Nc1nc(NCc2ccco2)c2ccccc2n1	16µM*	?	-63*	0%	?	21µM*
COc1cc(C2c3c(oc4ccccc4c3=O)C(=O)N2c2nnc(C(C)C)s2)cc(OC)c1OC (configuration not stated)	-4%	/	/	/	/	-23%
Cc1c(C(=O)NCC(C)(C)N2CCOCC2)cnn1-c1ncc2c(n1)-c1ccccc1CCC2	8%	/	/	/	/	-4%
CCN(CC(=O)Nc1ccccc1C(F)(F)F)C(=O)c1oc2ccc(OC)cc2c1C	?	18%	-3	-44%	?	?
CCCn1c2c(c(O)c(C(=O)Nc3nccs3)c1=O)CCCC2	6%	?	43	5%	0%	?
Cc1noc(C)c1CSCC(=O)N1CCN(c2ccc(F)cc2)CC1	?	-1%	0	-12%	-4%	18µM*
CC(Oc1ccccc1)C(=O)N1CCN=C1SCc1ccc(F)cc1 (configuration not stated)	?	0%	-10	-20%	2%	-11%
CC(C)(C)NC(=O)C(=O)NN=C1CCCCCC1	2%	4%	4	-2%	?	0%
Nc1ccc(Cc2nc3c(ccc4ccccc43)[nH]2)cc1	-16%	-4%	12	0%	?	-18%
CC(=O)c1sc(Nc2cccc3ccccc23)nc1C	-31%	?	6	-20%	/	?
CCOC(=O)CC(NC(=O)CCc1c(C)nc2nc(C)nn2c1C)c1ccc(OC(C)C)cc1 (configuration not stated)	-10%	-7%	48	1%	?	-1%
COC(=O)C1=CN(Cc2cccs2)C=C(C(=O)OC)C1c1cccc(Cl)c1	4%	7.3µM*	-29	?	?	?
COc1cc(CCC(=O)Nc2ccc(Br)c(C(F)(F)F)c2)cc(OC)c1OC	18µM*	?	-18	16%	0%	21µM*
CCCN(CCC)Cc1c(C(=O)N/N=C/C(C)=C\c2ccccc2)nnn1-c1nonc1N	16µM*	14%	-68*	19%	1%	26µM*
CCN(C(=O)c1cc2c(=O)[nH]c3ccc(C)cc3c2s1)c1ccccc1C	2.6µM*	16%	82	-6%	3%	2.9µM*
Cc1ccc(/C=C/C(=O)N2CCN(S(=O)(=O)c3c(C)c(C)cc(C)c3C)CC2)o1	23µM*	?	-29	?	7%	15µM*
Cc1ccc2cc(CN(C(=O)c3ccco3)c3ccccc3C)c(=O)[nH]c2c1	?	1%	-11	4%	-2%	21µM*
CCCOc1ccc(/C=C/c2c([N+](=O)[O-])c(=O)n(C)c(=O)n2C)cc1	-22%	7%	-77*	-21%	-1%	-17%
CCc1ccccc1NC(=O)Cn1nc2c3cc(F)ccc3n(Cc3cccc(C)c3)cc-2c1=O	-2%	/	/	/	/	-2%
COc1ccc(N2C(=O)C3C4C=CC(C4)C3C2=O)c(OC)c1 (configuration not stated)	-4%	-22%	29	-2%	-15%	-6%
SMILES	TDP1 cell CPT	MCF10A rereplic	IL1B secr inh	SW480 rereplic	BCR signal inh	DT40 TDP1 no CPT
Cc1ccc(OCc2cc(C(=O)NCC(C)(C)N3CCOCC3)no2)cc1C	?	?	-70*	24%	-3%	?
NC(=O)c1cc([N+](=O)[O-])ccc1NCCN1C(=O)c2ccccc2C1=O	/	/	/	/	-22%	/
Cc1ccc(-c2csc(NC(=O)c3ccccc3F)c2C(=O)O)cc1	?	1%	-20	-14%	?	21µM*
COCCN1C=C(C(=O)OC)C(c2ccc(Cl)cc2)C(C(=O)OC)=C1	?	16µM*	-19	9.2µM*	?	?
Cc1ccc(CN2CC(C(=O)N(CC(C)C)c3c(N)n(Cc4ccccc4)c(=O)[nH]c3=O)CC2=O)cc1 (configuration not stated)	-2%	2%	-9	1%	/	4%
COc1cc(/C=N/NC(=O)c2ccc(COc3cc(C)ccc3C(C)C)cc2)cc(OC)c1O	16µM*	?	-5	8%	-1%	13µM*
CCOC(=O)c1sc2ccccc2c1S(=O)(=O)Nc1ccc(OC)c(Cl)c1	?	/	/	/	/	-29%
CN(C)c1ccc(C(=O)C=Cc2ccc([N+](=O)[O-])cc2)cc1	-25%	/	?	/	/	?
CCc1ccc(S(=O)(=O)NCc2cn3ccccc3n2)s1	?	18%	17	0%	3%	?
CN1C(=O)C(O)(c2nnc(-c3ccccc3)o2)c2ccccc21 (configuration not stated)	5%	-40%	-10	-119%	-3%	9%
Cc1ccc2c(c1)c(N=O)c(O)n2Cc1ccc(Cl)cc1	-21%	1%	-73*	15%	?	-16%
COc1ccc(C2=NN(CN3C(=O)C(=O)c4ccccc43)C(c3ccc(Br)cc3)C2)cc1 (configuration not stated)	16µM*	?	-79*	1%	16%	6.5µM*
